The whole screen tested about 290,000 compounds, of which about 3,000 (1%) were called active. Shown is part of a subset that was picked to be rich in actives. Unmarked numbers belong to inactive results. Rule as the data show it: active = inhibition mostly above about 36% (no sharp cut-off); inactive = mostly below about 34%.

This test in a line: NOD1 signaling inhibitors, primary screen, cell-based, luminescence, uHTS (AID 1578).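 Also: HEK-293T reporter cells stimulated with the NOD1 agonist gamma-tri-DAP.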 The following applies: NOD1-driven NF-kB luciferase reporter cells, at 4 µM, stronger effect = higher value. A general note: A reporter such as luciferase makes a cellular process visible.
As for `COc1ccc(CNS(=O)(=O)c2ccccc2Br)cc1`, the inhibition – broadly, the relative decrease from the control value, in per cent – is 3.1%. Turning to `CCOC(=O)C1CCN(Cc2cc(C(C)(C)C)c(O)c(C(C)(C)C)c2)CC1`, the inhibition is 43.8% (active). As to `O=C(CCCC1=NS(=O)(=O)c2ccccc2N1)Nc1ccccc1`, the inhibition is -7.6%.

With `CCOc1ccc(CN(C)c2nc(-c3cccnc3)nc3ccccc23)cc1OC`, the inhibition was 55.2% (active). On to `O=C(O)C(Cc1ccccc1)N1C(=O)/C(=C/c2ccccc2)SC1=S` (stereo not given), for which the inhibition was 40.1%.

Consider `N#C/C(=C(/O)CCl)c1nc2c(s1)CCc1ccccc1-2`, for which the inhibition is 78.6% (active).

As for `Cc1n(Cc2ccccc2)c2ccccc2[n+]1Cc1ccccc1`, the inhibition is 19.4%. For the molecule `Cc1ccc2occ(/C=N/NC(=O)c3ccccc3Br)c(=O)c2c1`, the inhibition was 29.9%.

Take `Nc1ccc(-c2nc3cc([N+](=O)[O-])ccc3o2)cc1`: the inhibition is -15.4%. The same measure for `COc1ccc(/C=N/Nc2ccccn2)cc1OC`: 1.4%.

`CCC(=O)N1c2ccc(S(=O)(=O)N3CCN(C)CC3)cc2CC1C` (stereo not given): the inhibition was -8.9%. `CCc1ccc(C(C(=O)NC2CCCC2)N(C(=O)/C=C/C(=O)Nc2cc(C)on2)c2ccccc2C)cc1` (stereo not given): the inhibition is 76.7% (active). As to `CC(=O)Nc1ccc(OCc2cccc3ccccc23)cc1`, the inhibition was 29.7%. Regarding `COc1ccc(CNc2cccc3[nH]c(C(F)(F)F)nc23)cc1OC`, the inhibition is -14.9%. For `Cc1c(C(c2cccc(Br)c2)c2c(C)n(C)n(-c3ccccc3)c2=O)c(=O)n(-c2ccccc2)n1C`, the inhibition was -14%.

With `Clc1ccc(N/N=C/c2ccncc2)cc1Cl`, the inhibition is -40.8%. Turning to `O=C(O)c1ccc(-c2ccc(Cl)cc2Cl)o1`, the inhibition was -54%.

For the molecule `CC(=O)Nc1ccc(NC(=O)C(C)Sc2nnc(-c3cccs3)o2)cc1` (stereo not given), the inhibition is -14.2%. As for `CC(=O)Nc1ccc(C(=O)c2ccccc2)cc1`, the inhibition is -1%.

Regarding `CC(=O)c1ccc(NC(=O)C2CCCN(C(=O)c3ccc(Cl)cc3)C2)cc1` (stereo not given), the inhibition is -22.6%. In the case of `CCN(CC)S(=O)(=O)c1cc([N+](=O)[O-])ccc1NNC(=O)Nc1ccc(Cl)c(Cl)c1`, the inhibition is 83.8% (active). Turning to `COC(=O)C1=C(C(=O)OC)[C@@H]2N(C)c3ccccc3[C@@]23C[C@@H](CO)N(C(=O)NCCBr)C3=N1`, the inhibition was -2.6%. With `CCN1CCCC1CNC(=O)C(=O)NC` (stereo not given), the inhibition was -17.4%. As for `Cc1ccsc1/C=C/c1n[nH]c(=O)c(C#N)c1C`, the inhibition is 9.3%. For the molecule `Cc1cc(C(=O)N/N=C/c2c(C)nn(-c3ccccc3)c2Cl)n[nH]1`, the inhibition is -4.6%. The same measure for `O=C(O)c1ccc(CNCc2cccc(Oc3ccccc3)c2)cc1`: -4.9%; for `Cc1cc(NC(=O)c2cc3ncc(Br)cn3n2)no1`: -40.8%; for `O=C(Nc1cccc(Cl)c1)Nc1nnc(CSCCOc2ccc(Cl)cc2)s1`: 67.8% (active). The same measure for `CC(C)(C)C(=O)COC(=O)CCc1nc2ccccc2[nH]c1=O`: 2.2%; for `COc1cccc2c1Oc1ncccc1N(C(=O)CCC(=O)NCc1ccccc1)C2`: -19.2%. The same measure for `COCCn1c(=NC(=O)/C=C/c2ccccc2Cl)sc2cc(NC(C)=O)ccc21`: 85% (active); for `COc1ccc(N2CCN(C(=O)c3oc4ccccc4c3NC(=O)Cc3cccc(OC)c3)CC2)cc1`: -28.1%.

For the molecule `CNC(=O)c1c(NC(=O)c2cccc(N3C(=O)CCC3=O)c2)sc2c1CCC2`, the inhibition is 5.2%. For `Cc1ccc(CSC2=NCCN2S(=O)(=O)c2ccc(F)cc2)cc1`, the inhibition is 48.3% (active). With `CCSc1n[nH]c2nc3c(c(=O)n12)C1(CCCCC1)Cc1ccccc1-3`, the inhibition was -13.1%.

As for `CCOC(=O)c1c(CN2CCOCC2)n(-c2ccccc2)c2cc(Br)c(OC)cc12`, the inhibition was 30.8%. `CCc1cccc2c(C(=O)COC(=O)c3cccc(S(=O)(=O)N(C)C4CCCCC4)c3)c[nH]c12`: the inhibition is 77.3% (active). For `O=[N+]([O-])c1ccc(N=Nc2c(Cl)cc(O)cc2Cl)cc1`, the inhibition is 16.5%. Take `C#CCNC(=O)C1=C[C@H](c2cn(C(C)=O)c3ccccc23)C[C@H](OCc2ccc(CO)cc2)O1`: the inhibition was 46.1% (active). For `COc1ccccc1NC(=O)c1ccccc1Nc1ccccc1`, the inhibition is -5.4%. For the molecule `CC(=O)c1c(C)[nH]c(C(=O)OCC(=O)NCCc2ccc(F)cc2)c1C`, the inhibition was -0.8%. To `CCOc1ccc(C(C)NC(=S)NCc2ccc(F)cc2)cc1` (stereo not given) belongs 8.6%.

For the molecule `CCOC(=O)C(=Cc1cn(C)c2ccc(S(=O)(=O)N(C)C)cc12)C(=O)OCC`, the inhibition is 29.1%.

As to `C/C(=N\NC(=O)c1ccccn1)c1ccc(C(=O)O)s1`, the inhibition was 6.8%. As to `Cc1cccc(Cc2cnc(N3C(=N)SC(c4ccccc4)C3=O)s2)c1` (stereo not given), the inhibition is 95.5% (active). To `Fc1ccc(C2=NN(c3ccccc3)C(c3ccco3)C2)cc1` (stereo not given) belongs 4%; to `COc1cc(NC(=O)COc2ccc(-n3ccnc3)cc2)cc(OC)c1`, 39.3%. Turning to `COc1ccc(C(C(=O)NCC2CCCO2)N(C(=O)CNC(=O)c2cccs2)c2ccc(C)cc2)cc1OC` (stereo not given), the inhibition is 4.3%. Consider `O=C(O)/C=C/c1ccccc1[N+](=O)[O-]`, for which the inhibition was 2.2%. Take `O=C1CSC(c2cn(-c3ccccc3)nc2-c2ccccc2)N1Cc1ccco1` (stereo not given): the inhibition was 51.6% (active).

`CCOc1ccc(NC(=O)CC(NCc2ccccn2)C(=O)O)cc1` (stereo not given): the inhibition is -2.9%.

As for `Cc1cccc(Cc2cnc(NC(=O)c3ccc(C)o3)s2)c1`, the inhibition is -34.8%. With `O=C(c1n[nH]c(=O)c2ccccc12)N1CCN(Cc2ccc3c(c2)OCO3)CC1`, the inhibition was 3.4%. `CN(C)c1ccc(/C=C2\C(=N)N3N=C(CC(=O)N4CCCC4)SC3=NC2=O)cc1Br`: the inhibition is -16.4%. The same measure for `COc1ccc(NC(=O)c2ccc(C)cc2)cc1`: -19.2%; for `Cc1cc(C)n(-c2ccc(C(=O)Nc3ccccn3)cc2)n1`: -30.3%; for `CCOCCOC(=O)c1[nH]c2c(c1C)C(=O)CC(c1cc(OC)c(OC)c(OC)c1)C2` (stereo not given): 4.2%. To `O=C(Nc1nc2ccc(F)cc2s1)c1ccccn1` belongs 107% (active); to `COc1cc(/C=C(\C#N)C(=O)Nc2ccccc2)ccc1OCCN1CCOCC1`, -28.7%.

As to `O=C(N/N=C/c1ccc([N+](=O)[O-])cc1)c1cc2ccccc2o1`, the inhibition was 2.4%.

The values are drawn from PubChem BioAssay AID1578 (Sanford-Burnham Center for Chemical Genomics, 2009).
